In assay [1] the target is T1, Mitogen-activated protein kinase 12 (Homo sapiens) (UniProt P53778).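 Also: values are averaged p38gamma kinase inhibition readings, compounds tested at 1 µM.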
T1 sequence (whole entry): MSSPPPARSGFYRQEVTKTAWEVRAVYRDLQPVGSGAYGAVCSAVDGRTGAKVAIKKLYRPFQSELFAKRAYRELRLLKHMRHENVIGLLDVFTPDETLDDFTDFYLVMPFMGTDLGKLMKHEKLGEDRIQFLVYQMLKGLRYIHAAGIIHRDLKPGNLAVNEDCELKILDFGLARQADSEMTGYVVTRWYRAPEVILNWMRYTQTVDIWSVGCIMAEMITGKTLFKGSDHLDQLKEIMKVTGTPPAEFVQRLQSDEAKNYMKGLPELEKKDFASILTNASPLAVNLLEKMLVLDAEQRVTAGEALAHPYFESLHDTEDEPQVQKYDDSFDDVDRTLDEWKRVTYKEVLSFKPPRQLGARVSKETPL
Conditions: at 1 µM.

In assay [2] the target is SRSF protein kinase 1 (Homo sapiens) (UniProt Q96SB4). As to conditions: at 0.1 µM.
Sequence of SRSF protein kinase 1 (Homo sapiens) (Q96SB4 whole entry): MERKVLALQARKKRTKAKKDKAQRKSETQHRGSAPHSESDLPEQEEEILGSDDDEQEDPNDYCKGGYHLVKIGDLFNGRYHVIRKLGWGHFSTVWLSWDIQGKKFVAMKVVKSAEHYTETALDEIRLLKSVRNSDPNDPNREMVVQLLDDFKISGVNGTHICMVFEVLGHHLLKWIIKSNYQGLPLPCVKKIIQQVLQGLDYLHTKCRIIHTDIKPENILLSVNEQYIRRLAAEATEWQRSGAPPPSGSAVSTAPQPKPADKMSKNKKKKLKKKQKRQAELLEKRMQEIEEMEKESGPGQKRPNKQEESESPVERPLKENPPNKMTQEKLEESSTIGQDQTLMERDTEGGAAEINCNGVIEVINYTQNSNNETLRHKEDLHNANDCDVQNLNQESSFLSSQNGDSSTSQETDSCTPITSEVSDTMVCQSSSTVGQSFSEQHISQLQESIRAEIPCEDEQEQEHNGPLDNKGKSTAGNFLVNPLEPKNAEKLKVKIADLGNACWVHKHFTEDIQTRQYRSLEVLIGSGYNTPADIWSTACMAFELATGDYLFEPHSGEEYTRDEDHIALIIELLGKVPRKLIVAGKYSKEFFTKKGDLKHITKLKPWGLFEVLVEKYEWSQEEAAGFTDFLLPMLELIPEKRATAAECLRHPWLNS
Assay [3] has the same target. Conditions: at 1 µM.
For assay [4], the target named is Phosphatidylinositol 4,5-bisphosphate 3-kinase catalytic subunit alpha isoform (Homo sapiens) (UniProt P42336). Conditions: at 0.1 µM.
Sequence of Phosphatidylinositol 4,5-bisphosphate 3-kinase catalytic subunit alpha isoform (Homo sapiens) (P42336 whole entry, canonical isoform): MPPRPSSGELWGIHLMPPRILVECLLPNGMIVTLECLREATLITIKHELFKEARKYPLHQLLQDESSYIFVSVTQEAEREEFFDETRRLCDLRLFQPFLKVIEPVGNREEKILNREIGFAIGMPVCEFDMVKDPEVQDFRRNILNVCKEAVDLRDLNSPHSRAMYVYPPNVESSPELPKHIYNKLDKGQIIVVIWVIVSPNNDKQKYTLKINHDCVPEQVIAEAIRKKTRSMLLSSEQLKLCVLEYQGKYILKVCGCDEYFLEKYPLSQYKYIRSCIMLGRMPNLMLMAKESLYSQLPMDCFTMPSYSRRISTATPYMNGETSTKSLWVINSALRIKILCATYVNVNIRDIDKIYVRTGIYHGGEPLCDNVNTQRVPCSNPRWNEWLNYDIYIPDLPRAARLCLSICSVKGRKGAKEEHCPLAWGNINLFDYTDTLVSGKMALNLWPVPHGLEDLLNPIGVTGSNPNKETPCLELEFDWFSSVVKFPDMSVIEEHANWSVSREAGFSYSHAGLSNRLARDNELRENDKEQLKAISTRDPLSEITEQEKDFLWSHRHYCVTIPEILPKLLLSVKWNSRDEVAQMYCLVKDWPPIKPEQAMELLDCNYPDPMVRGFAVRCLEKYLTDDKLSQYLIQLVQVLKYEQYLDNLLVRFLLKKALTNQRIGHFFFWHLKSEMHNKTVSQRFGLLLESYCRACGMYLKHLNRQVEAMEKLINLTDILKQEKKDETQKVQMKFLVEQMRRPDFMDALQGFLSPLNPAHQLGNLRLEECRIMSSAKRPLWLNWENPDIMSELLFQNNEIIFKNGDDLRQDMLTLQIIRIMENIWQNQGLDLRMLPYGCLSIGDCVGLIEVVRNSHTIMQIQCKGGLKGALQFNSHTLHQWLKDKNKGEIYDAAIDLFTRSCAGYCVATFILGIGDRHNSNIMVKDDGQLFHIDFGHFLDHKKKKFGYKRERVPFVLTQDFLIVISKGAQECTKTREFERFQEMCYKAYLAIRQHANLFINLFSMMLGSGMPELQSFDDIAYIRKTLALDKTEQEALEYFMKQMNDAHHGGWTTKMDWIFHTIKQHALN
Assay [5] shares this target. As to conditions: at 1 µM.
For assay [6], the target named is T2, Phosphatidylinositol 4,5-bisphosphate 3-kinase catalytic subunit delta isoform (Homo sapiens) (UniProt O00329).
T2 sequence (whole entry): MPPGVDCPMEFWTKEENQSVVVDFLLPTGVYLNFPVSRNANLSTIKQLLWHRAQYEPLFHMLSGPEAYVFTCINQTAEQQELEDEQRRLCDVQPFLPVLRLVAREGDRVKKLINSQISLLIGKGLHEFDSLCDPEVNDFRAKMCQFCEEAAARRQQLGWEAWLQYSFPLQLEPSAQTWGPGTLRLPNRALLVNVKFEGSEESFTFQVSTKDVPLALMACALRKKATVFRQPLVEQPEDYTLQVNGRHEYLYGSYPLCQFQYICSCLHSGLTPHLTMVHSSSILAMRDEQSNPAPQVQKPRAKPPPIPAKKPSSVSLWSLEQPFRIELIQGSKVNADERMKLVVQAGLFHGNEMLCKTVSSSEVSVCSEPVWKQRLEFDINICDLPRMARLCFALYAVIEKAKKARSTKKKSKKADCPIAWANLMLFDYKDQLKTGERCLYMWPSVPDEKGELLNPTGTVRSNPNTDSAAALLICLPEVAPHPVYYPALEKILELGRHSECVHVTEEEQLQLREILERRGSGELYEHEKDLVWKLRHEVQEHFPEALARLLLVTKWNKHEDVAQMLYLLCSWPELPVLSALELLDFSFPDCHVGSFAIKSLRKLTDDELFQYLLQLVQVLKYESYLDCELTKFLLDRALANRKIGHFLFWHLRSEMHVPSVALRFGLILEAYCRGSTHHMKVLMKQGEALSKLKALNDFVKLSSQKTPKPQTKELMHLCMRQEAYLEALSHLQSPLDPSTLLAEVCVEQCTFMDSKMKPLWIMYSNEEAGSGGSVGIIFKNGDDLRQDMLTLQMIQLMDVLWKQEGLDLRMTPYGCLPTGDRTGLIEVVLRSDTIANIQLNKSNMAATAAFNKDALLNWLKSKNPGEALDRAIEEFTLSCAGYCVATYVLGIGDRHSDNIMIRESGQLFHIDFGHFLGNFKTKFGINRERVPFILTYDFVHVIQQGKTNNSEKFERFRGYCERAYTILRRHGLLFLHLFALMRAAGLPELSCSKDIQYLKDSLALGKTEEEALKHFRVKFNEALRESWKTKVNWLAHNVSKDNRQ
As to conditions: at 0.1 µM.

The target in assay [7] is T2, Phosphatidylinositol 4,5-bisphosphate 3-kinase catalytic subunit delta isoform (Homo sapiens). As to conditions: at 1 µM.
Assay [8] deals with Phosphatidylinositol 4-kinase beta (Homo sapiens) (UniProt Q9UBF8). As to conditions: at 0.1 µM.
Sequence of Phosphatidylinositol 4-kinase beta (Homo sapiens) (Q9UBF8 2-816 limits assumed): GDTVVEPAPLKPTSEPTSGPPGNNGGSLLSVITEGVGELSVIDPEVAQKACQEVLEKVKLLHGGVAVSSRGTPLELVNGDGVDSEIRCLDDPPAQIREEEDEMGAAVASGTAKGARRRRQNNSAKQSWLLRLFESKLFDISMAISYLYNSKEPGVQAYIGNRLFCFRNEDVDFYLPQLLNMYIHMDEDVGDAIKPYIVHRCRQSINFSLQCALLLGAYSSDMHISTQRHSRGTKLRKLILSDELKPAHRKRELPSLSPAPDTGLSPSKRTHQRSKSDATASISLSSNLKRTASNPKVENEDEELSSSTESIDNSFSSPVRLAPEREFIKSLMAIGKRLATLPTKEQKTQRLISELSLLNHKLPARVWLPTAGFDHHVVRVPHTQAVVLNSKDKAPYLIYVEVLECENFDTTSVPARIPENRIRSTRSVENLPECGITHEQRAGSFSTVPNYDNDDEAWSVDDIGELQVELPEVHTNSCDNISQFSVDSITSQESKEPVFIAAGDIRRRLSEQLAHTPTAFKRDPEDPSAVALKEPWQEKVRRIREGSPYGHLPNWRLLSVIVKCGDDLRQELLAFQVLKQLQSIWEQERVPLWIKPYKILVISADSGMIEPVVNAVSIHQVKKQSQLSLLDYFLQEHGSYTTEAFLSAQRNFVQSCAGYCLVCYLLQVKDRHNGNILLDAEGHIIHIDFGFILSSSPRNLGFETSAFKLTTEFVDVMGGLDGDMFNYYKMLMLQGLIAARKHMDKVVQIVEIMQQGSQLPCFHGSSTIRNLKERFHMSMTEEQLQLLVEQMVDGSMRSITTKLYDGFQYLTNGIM
Assay [9] has the same target. Conditions: at 1 µM.
Assay [10] deals with Sphingosine kinase 1 (Homo sapiens) (UniProt Q9NYA1). Conditions: at 0.1 µM.
Sequence of Sphingosine kinase 1 (Homo sapiens) (Q9NYA1 whole entry): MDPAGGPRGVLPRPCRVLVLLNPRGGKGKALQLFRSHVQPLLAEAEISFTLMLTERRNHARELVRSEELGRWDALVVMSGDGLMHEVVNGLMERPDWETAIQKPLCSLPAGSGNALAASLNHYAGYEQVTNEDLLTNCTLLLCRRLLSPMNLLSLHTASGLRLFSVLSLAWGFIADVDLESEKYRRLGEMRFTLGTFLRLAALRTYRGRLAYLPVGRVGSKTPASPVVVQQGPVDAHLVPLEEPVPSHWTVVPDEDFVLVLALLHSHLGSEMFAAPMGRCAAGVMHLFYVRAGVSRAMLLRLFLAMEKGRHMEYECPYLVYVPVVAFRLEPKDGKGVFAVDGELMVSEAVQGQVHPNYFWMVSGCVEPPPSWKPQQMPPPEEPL
Assay [11] shares this target. As to conditions: at 1 µM.
The target of assay [12] is T3, Sphingosine kinase 2 (Homo sapiens) (UniProt Q9NRA0).
T3 sequence (whole entry): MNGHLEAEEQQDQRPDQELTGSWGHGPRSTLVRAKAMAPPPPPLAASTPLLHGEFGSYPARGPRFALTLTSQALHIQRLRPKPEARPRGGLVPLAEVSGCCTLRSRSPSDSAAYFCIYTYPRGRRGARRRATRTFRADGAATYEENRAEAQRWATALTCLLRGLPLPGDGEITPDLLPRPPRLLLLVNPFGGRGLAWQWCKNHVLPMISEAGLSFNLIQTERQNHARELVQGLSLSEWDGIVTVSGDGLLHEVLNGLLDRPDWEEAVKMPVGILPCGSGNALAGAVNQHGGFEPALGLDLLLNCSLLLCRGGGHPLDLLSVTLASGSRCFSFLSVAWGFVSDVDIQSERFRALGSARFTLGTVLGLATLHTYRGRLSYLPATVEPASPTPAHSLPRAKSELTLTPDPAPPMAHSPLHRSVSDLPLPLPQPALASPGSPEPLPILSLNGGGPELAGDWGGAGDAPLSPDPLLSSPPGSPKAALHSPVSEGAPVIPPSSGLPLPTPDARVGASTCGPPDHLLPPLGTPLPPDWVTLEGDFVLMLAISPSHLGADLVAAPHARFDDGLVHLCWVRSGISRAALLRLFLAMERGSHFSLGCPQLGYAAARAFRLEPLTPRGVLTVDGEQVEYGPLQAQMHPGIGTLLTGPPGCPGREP
As to conditions: at 0.1 µM.

Assay [13] concerns the target T3, Sphingosine kinase 2 (Homo sapiens). Conditions: at 1 µM.
Assay [14] addresses Casein kinase II subunit alpha (Homo sapiens) (UniProt P68400). Conditions: at 0.1 µM.
The target is the same in assay [15]. Conditions: at 1 µM.
Assay [16] has as its target T4, Inhibitor of nuclear factor kappa-B kinase subunit alpha (Homo sapiens) (UniProt O15111).
T4 sequence (whole entry): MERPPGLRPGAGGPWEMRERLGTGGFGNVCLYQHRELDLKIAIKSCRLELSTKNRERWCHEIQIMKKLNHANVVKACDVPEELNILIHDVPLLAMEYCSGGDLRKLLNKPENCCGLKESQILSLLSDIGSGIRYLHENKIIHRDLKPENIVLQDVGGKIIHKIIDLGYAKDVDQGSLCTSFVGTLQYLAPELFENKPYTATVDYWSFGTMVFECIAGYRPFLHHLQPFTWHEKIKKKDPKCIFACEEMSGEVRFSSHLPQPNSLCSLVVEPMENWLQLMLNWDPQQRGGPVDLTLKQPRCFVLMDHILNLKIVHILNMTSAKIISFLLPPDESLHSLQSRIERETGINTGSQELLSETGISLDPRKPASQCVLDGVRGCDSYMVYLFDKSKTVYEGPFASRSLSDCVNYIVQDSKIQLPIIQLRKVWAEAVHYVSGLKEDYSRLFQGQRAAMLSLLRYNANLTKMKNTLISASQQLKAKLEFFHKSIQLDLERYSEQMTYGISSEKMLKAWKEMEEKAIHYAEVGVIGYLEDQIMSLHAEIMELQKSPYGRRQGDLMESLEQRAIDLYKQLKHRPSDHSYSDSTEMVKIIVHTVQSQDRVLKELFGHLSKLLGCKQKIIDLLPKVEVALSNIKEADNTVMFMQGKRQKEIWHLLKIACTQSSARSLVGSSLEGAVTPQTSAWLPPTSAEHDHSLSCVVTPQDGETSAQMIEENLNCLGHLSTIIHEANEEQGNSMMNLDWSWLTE
As to conditions: at 0.1 µM.

Assay [17] addresses T4, Inhibitor of nuclear factor kappa-B kinase subunit alpha (Homo sapiens). Conditions: at 1 µM.
In assay [18] the target is T5, Inhibitor of nuclear factor kappa-B kinase subunit beta (Homo sapiens) (UniProt O14920).
T5 sequence (whole entry): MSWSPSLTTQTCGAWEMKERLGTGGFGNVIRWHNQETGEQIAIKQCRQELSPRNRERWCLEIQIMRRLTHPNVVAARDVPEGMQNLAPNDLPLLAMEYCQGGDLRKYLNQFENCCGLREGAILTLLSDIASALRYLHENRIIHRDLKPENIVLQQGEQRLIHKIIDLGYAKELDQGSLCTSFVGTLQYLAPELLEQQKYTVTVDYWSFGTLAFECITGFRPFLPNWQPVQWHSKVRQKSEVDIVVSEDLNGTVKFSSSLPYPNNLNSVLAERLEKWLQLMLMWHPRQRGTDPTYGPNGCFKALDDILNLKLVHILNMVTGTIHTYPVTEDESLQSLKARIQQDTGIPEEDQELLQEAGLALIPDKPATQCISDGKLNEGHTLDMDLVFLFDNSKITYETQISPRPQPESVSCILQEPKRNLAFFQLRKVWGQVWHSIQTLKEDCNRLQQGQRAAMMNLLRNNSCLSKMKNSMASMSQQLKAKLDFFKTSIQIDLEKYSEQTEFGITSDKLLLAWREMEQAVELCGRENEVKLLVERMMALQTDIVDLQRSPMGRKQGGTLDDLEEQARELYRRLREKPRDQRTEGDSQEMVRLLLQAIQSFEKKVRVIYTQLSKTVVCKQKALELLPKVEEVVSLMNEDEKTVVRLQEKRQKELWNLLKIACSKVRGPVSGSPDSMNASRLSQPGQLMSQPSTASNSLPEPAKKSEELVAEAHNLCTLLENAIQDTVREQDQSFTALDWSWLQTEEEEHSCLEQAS
As to conditions: at 0.1 µM.

The target in assay [19] is T5, Inhibitor of nuclear factor kappa-B kinase subunit beta (Homo sapiens). Conditions: at 1 µM.
Assay [20] deals with T6, Inhibitor of nuclear factor kappa-B kinase subunit epsilon (Homo sapiens) (UniProt Q14164).
T6 sequence (whole entry): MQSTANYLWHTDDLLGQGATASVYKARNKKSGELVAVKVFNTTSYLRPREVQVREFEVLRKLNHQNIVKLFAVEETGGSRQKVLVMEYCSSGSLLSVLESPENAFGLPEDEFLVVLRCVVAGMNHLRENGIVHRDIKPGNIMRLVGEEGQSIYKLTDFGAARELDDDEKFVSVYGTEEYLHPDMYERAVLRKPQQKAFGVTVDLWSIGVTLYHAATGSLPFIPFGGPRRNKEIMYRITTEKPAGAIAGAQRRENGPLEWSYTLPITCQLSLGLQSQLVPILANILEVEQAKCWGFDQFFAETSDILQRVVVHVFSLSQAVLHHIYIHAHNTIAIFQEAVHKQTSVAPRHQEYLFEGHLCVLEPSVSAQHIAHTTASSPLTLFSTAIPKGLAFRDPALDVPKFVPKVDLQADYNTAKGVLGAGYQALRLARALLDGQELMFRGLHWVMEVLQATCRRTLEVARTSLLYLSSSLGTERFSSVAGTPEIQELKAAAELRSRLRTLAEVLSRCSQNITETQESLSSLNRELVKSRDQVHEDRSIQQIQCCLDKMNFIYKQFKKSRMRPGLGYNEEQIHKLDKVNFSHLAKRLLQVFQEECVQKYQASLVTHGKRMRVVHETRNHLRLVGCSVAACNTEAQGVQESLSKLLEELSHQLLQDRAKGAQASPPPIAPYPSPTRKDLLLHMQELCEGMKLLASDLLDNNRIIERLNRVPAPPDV
Conditions: at 0.1 µM.

For three molecules, inhibition results are on record in ChEMBL document CHEMBL1961873, “Compounds: GSK PKIS; Assays: Nanosyn kinase panel” (2012).

Sequence of Casein kinase II subunit alpha (Homo sapiens) (P68400 whole entry, looked up): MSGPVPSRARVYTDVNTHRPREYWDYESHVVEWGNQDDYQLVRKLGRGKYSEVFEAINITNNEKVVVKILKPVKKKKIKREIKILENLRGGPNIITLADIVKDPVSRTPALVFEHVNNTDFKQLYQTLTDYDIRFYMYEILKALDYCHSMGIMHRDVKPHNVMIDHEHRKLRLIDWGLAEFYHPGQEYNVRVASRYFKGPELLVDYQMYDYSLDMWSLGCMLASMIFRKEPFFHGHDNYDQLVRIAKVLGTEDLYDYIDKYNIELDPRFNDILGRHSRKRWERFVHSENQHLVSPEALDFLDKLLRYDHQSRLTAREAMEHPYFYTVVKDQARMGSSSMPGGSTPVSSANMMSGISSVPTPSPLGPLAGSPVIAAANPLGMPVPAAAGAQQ

For orientation: inhibition means the relative decrease from the control value, in per cent. For `COc1cccc(-n2ncc3c(N/N=C/c4ccc(C(=O)NCCN(C)C)cc4)ncnc32)c1`, the inhibition is 4.67% in [1]; -1.63% in assay [2]; -2.59% in [3]; 2.48% in assay [4]; 20.2% in [5]; 4.52% in [6]. Besides, the inhibition in assay [7] is 16.3%; in assay [8], -3.13%; in assay [9] it was 5.75%; in [10] it was 5.89%; in assay [11], 0.56%; in [12] it was 0.23%. For the same molecule, the inhibition in [13] came out at 1.39%; in assay [14], 31%; in assay [15] it was 62.2%; in assay [16], 1.29%; in [17] it was 4.43%; in assay [18], 1.09%. Moreover, the inhibition in [19] is 0.86%; in [20], -1.79%.

Regarding `COc1c(C(N)=O)cc(-c2ccc(Cl)cc2)cc1-c1ccc(S(N)(=O)=O)cc1`, the inhibition is 5.43% in assay [1]; -3.03% in assay [2]; -1.89% in assay [3]; 4.8% in assay [4]; 2.59% in [5]; 0.32% in assay [6]. In addition, the inhibition was 1.67% in assay [7]; 0.85% in assay [8]; 3.11% in assay [9]; 0.56% in [10]; 0.21% in assay [11]; -0.78% in [12]. The inhibition in [13] amounted to 0.28%; in assay [14] it was 1.48%; in assay [15], 3.63%; in assay [16], 2.15%; in [17] it was 1.32%; in assay [18], 6.58%. Moreover, the inhibition worked out at 4.61% in assay [19] and 8.74% in assay [20].

For the molecule `CCOc1ccc2c(-c3ccnc(Nc4cc(OC)cc(C(F)(F)F)c4)n3)cnn2n1`, the inhibition was 1.08% in [1]; -1.1% in [2]; -0.9% in assay [3]; -0.03% in [4]; 5.25% in assay [5]; -1.72% in assay [6]. The inhibition in assay [7] is 10.2%; in assay [8] it was 3.54%; in assay [9], -4.92%; in assay [10], -3.8%; in assay [11], 1.71%; in assay [12] it was 4.25%. The inhibition was 0% in [13]; 4.76% in assay [14]; 15.3% in [15]; -1.77% in assay [16]; 4.02% in [17]; -0.06% in [18]. Moreover, the inhibition in assay [19] is -2.55%; in assay [20], 2.74%.
